From PubChem BioAssay
VDR inh: Inhibitors of the vitamin D receptor (VDR): qHTS. Vitamin D3 receptor (Homo sapiens), P11473. VDR-SRC2-3 peptide fluorescence polarization, 2 h. Potency, µM, without a hit: max response, negative = inhibition, usual class: inhibitors. 0.93% of 400,000 active. AID 504847, 2011; note: potency is the fitted concentration of half-maximal effect; % is set by controls: 0 for no effect and ±100 for the full control effect
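Fluorescence polarization assay measuring small-molecule disruption of VDR binding to the coregulator peptide SRC2-3. Compounds were pin-transferred (23 nl) into the reagent mix and incubated 2 h at room temperature before reading.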
PI4K2A inh: qHTS for small molecular inhibitors of PI4K2A. purified PI4K2A, ADP-Glo luminescence, 1 h; active compounds read low. activity change, negative = inhibition, % at 76.9 µM. 0.13% of 420,000 active; in the data active = activity change below about -50%; inconclusive = mostly about -30% to -49%;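 note: -100% = wells without enzyme as full effect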
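Compounds are screened against recombinant PI4K2A using PI as substrate and ATP, the latter dispensed at 300 microM. Reactions run one hour at ambient temperature before ADP-Glo detection; full inhibition defined by wells lacking enzyme.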
GCN5L2 inh: qHTS Assay for Inhibitors of GCN5L2. 0.21% of 390,000 active. Potency, µM (doses to about 58.9 µM), for inactives: top-dose activity change, negative = inhibition, actives largely listed as inhibitors. AID 504327, 2011. GCN5L2 HAT assay, ThioGlo1 CoA-SH fluorescence. Histone acetyltransferase KAT2A (Homo sapiens), Q92830; note: potency is the fitted concentration of half-maximal effect; % is set by controls: 0 for no effect and ±100 for the full control effect
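Fluorescence readout, Ex340nm/Em540nm: ThioGlo1 (50uM final) reacts with free CoA thiol released as 20nM GCN5L2 acetylates H3(1-25) peptide (75uM) using acetyl-CoA (70uM). Compound and enzyme sat 15 min beforehand; 20 min room-temperature reaction.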
GLS inh: qHTS for Inhibitors of Glutaminase (GLS) | AID 624170, 2012 | Glutaminase kidney isoform, mitochondrial (Homo sapiens), O94925 | 0.21% of 410,000 active | GLS enzymatic activity, qHTS titration | Potency, µM (series often up to 45.5 µM), for the others: at the highest dose activity change, negative = inhibition, most hits filed as inhibitors; note: potency is the fitted concentration of half-maximal effect; % is set by controls: 0 for no effect and ±100 for the full control effect
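Read-out is an Amplex red fluorescence increase coupled through glutamate oxidase and HRP, measured before and after 30 min room-temperature incubation. hKGA is in 45 mM KH2PO4 (pH 8.2) with 0.02% Tween-20; glutamine added as 1mM solution.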
PLK1 PBD block: qHTS for Inhibitors of PLK1-PDB (polo-like kinase 1 - polo-box domain): Primary Screen; Plk1 PBD binding of FITC phosphopeptide, fluorescence polarization; Potency, µM, inactives show max response, negative = inhibition, most hits filed as inhibitors; 2.8% of 360,000 active; AID 720504, 2013; note: potency is the fitted concentration of half-maximal effect; series mostly up to about 57 µM; % is set by controls: 0 for no effect and ±100 for the full control effect; nearly all actives have a fitted effect of over 65% in size
Target sequence (P53350 whole entry, looked up, the tested form may be a part): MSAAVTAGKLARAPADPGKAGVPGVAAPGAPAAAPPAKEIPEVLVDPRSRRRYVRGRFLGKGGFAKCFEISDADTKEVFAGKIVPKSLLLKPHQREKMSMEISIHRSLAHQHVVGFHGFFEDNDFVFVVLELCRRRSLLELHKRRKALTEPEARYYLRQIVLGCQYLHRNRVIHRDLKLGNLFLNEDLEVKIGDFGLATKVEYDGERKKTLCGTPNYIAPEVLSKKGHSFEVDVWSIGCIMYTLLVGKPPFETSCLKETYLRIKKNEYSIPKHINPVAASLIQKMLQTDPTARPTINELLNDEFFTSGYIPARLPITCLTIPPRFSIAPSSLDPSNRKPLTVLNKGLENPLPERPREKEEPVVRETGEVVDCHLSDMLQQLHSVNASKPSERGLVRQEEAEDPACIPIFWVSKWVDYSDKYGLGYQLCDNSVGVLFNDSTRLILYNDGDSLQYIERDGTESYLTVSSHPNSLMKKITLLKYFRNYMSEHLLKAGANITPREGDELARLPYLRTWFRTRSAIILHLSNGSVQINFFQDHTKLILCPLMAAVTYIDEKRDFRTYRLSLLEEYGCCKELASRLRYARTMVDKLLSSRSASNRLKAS
USP1-UAF1 confirm: Inhibitors of USP1/UAF1: Hit Validation in Primary Assay; shares compounds with VDR inh; 50% of 50 active; Ub-Rhodamine cleavage, fluorescence kinetic read; Potency, µM (series often up to 114 µM), for the others: top-dose activity change, negative = inhibition, usual class: inhibitors
VDR confirm: qHTS for Inhibitors of the vitamin D receptor (VDR): Hit Validation in Primary Screen | shares compounds with VDR inh | VDR-coactivator inhibition assay, qHTS confirmation | Potency, µM, usual class: inhibitors | 89% of 840 active; note: potency is the fitted concentration of half-maximal effect
VDR FP: qHTS for Inhibitors of the vitamin D receptor (VDR): Hit Validation using a Fluorescein Assay; shares compounds with VDR inh; VDR-coactivator binding, fluorescein fluorescence polarization; Potency, µM (series often up to 57.1 µM), for inactives: at the top dose activity change, negative = inhibition, most hits filed as inhibitors; 48% of 840 active; AID 602200, 2012; note: potency is the fitted concentration of half-maximal effect
VDR bla: qHTS for Inhibitors of the vitamin D receptor (VDR): Hit Validation using a Beta-Lactamase Assay | VDR beta-lactamase reporter cells, FRET ratio; cells co-treated with VDR agonist LG190178 | AID 602202, 2012 | Potency, µM (highest dose often 46.1 µM), inactives show at the highest dose activity change, negative = inhibition, most hits filed as inhibitors | 23% of 840 active | shares compounds with VDR inh; note: potency is the fitted concentration of half-maximal effect; % is set by controls: 0 for no effect and ±100 for the full control effect
VDR cytotox: qHTS for Inhibitors of the vitamin D receptor (VDR): Hit Validation using a Cytotoxicity Assay; 18% of 840 active; shares compounds with VDR inh; AID 602204, 2012; Potency, µM (highest dose often 48.3 µM), without a hit: at the top dose activity change, negative = cytotoxicity, usual class: cytotoxic; cytotoxicity counter-screen, cell viability, qHTS;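 note: potency is the fitted concentration of half-maximal effect; plate controls were DMSO for no effect and high-concentration cycloheximide for full effect; nearly all actives have a fitted effect of over 75% in size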
Active calls of the source: *; ? = inconclusive; . = no result shown. Hits are enriched below; roughly 3.1% of the tested compounds scored in any of these assays. Unless noted, calls come from the whole dose curve; as a rule, active = well fitted curve in the direction sought with a large enough effect; inconclusive = small, poorly fitted or top-dose-only effect, or another doubt; inactive = no such curve, though single readings can be large; an effect the other way counts as inactive or inconclusive.

SMILES	VDR inh	PI4K2A inh	GCN5L2 inh	GLS inh	PLK1 PBD block	VDR confirm	VDR FP	VDR bla	VDR cytotox	others
C=CCOc1cccc(C(=O)/C=C2/C(=O)Nc3ccccc32)c1	?	7	-8%	21%	?	8.4*	8.9µM*	?	?
COc1cccc(C(=O)/C=C/c2ccc(OCC#N)c(OC)c2)c1	50µM*	14	-3%	-2%	-1%	27*	14µM*	?	?
CCOc1ccc(C(=O)CC(C(=O)O)N2CCCCC2)cc1 (centres undefined)	40µM*	-26	-3%	-1%	?	24*	?	11%	-1%
Cn1cc(S(=O)(=O)CC(=O)N2CCc3ccccc32)c2ccccc21	8%	3	-9%	0%	-17%	.	.	.	.
CN1CCN(C(c2ccc(Br)cc2)c2cc(Cl)c3cccnc3c2O)CC1 (centres undefined)	?	10	-21%	?	5.3µM*	7.9*	3.2µM*	23µM*	?
O=C(O)c1ccc(S(=O)(=O)c2ccc([N+](=O)[O-])cc2[N+](=O)[O-])cc1	22µM*	30	0%	1%	8.4µM*	11*	?	15%	-14%
COC1CCN(C(=O)c2ccc3oc(Cc4ccc(Cl)cc4)nc3c2)CC1	-9%	5	0%	-13%	-17%	.	.	.	.
O=c1cc(-c2ccccc2)n2c(SCc3ccc([N+](=O)[O-])cc3)nnc2[nH]1	-7%	1	-3%	1%	.	.	.	.	.
COC(=O)c1sccc1NC(=O)Nc1ccc(C)cc1	1%	?	-3%	3%	-4%	.	.	.	.
O=C(Nc1nc2ncccn2c1-c1ccccc1)c1ccccc1	.	2	.	.	.	.	.	.	.
CC1C2=C(CC(C)(C)CC2=O)NC2=C1C(=O)CC(C)(C)C2	-13%	-1	-16%	6%	-4%	.	.	.	.
O=c1nc(/C=C/c2cc([N+](=O)[O-])ccc2Cl)cc(C(F)(F)F)[nH]1	?	-12	?	5%	-27%	3.2*	3.2µM*	?	-6%
O=S(=O)(c1ccc(NC(=S)N/N=C/c2ccc(O)c(O)c2)cc1)N1CCOCC1	0%	-1	-13%	?	-17%	.	.	.	.
O=C(/C=C/c1ccc(Cl)cc1)c1ccc([N+](=O)[O-])o1	11µM*	0	0%	-1%	?	1.3*	1µM*	7.3µM*	1%
CCC(=O)NC1Cc2ccccc2C(c2ccccc2)C1 (centres undefined)	-11%	.	-2%	.	.	.	.	.	.
